Results filed as inconclusive are left out. Unmarked numbers belong to inactive results. Active and inactive are the calls of the source. The call rests on the fitted dose curve; in most records, active means well fitted curve in the direction sought with a large enough effect; inconclusive means small, poorly fitted or top-dose-only effect, or another doubt; inactive means no such curve, though single readings can be large; an effect the other way counts as inactive or inconclusive.

In PubChem BioAssay (NCATS) one finds Potency and activation data, which are given here for 27 compounds.

For experiment [1], the target named is Rap guanine nucleotide exchange factor 3 (Homo sapiens) (UniProt O95398). Briefly: Confirmatory qHTS for agonist of cAMP-regulated guanine nucleotide exchange factor 3 (EPAC1) (AID 1645881).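 Further: EPAC1 catalysed release of BODIPY-GDP from Rap1B seen as fluorescence loss; 100% = effect of cAMP agonist control; nearly all actives have a fitted effect of over 75% in size.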 A general note: qHTS replaces the single test concentration by a dilution series.
Sequence of Rap guanine nucleotide exchange factor 3 (Homo sapiens) (O95398 whole entry, looked up): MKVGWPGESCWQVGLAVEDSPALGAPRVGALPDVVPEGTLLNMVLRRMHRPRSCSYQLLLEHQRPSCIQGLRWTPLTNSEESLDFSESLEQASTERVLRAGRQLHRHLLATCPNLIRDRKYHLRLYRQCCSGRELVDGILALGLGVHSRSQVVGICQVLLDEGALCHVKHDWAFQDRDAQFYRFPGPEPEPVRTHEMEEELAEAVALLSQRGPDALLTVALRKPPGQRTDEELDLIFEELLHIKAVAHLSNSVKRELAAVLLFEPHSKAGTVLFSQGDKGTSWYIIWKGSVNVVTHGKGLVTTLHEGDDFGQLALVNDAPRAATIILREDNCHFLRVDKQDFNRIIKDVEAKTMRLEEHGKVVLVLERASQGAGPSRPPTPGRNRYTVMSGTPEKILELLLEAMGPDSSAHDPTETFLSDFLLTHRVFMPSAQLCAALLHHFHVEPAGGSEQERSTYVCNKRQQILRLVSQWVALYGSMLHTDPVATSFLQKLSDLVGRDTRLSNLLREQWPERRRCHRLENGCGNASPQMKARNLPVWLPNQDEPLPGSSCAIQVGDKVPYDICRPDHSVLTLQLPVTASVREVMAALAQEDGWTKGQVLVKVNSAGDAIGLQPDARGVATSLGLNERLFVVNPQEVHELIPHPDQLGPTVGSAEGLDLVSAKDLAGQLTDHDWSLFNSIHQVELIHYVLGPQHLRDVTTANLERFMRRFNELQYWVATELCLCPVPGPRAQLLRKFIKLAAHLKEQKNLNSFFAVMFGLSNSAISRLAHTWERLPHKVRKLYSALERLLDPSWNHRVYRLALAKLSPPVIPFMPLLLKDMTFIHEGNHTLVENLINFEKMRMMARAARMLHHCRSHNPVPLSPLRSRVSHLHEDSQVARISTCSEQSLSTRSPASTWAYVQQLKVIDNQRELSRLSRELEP
Experiment [2] addresses Rap guanine nucleotide exchange factor 4 (Homo sapiens) (UniProt Q8WZA2). Put plainly: Confirmatory qHTS for agonist of cAMP-regulated guanine nucleotide exchange factor 4 (EPAC2) (AID 1645884).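 Further: nucleotide exchange releases bodipy-GDP from Rap1 and this lowers its fluorescence; on the % scale 0 is the no-effect control and ±100 the full control effect; nearly all actives have a fitted effect of over 65% in size.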
The target is the same in experiment [3]. Briefly: Confirmatory qHTS for antagonist of cAMP-regulated guanine nucleotide exchange factor 4 (EPAC2) (AID 1645885). Further: nearly all actives have a fitted effect of over 25% in size. Further: potency means the concentration at half of the fitted maximal effect.
The target in experiment [4] is Rap guanine nucleotide exchange factor 3 (Homo sapiens) (UniProt O95398). Briefly: Counterscreen qHTS for agonist of cAMP-regulated guanine nucleotide exchange factor 3 (EPAC1) (AID 1645889). Further: % of control where 0% means no effect; nearly all actives have a fitted effect of over 40% in size. In a few lines:
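Measured: fluorescence of BODIPY-GDP bound to Rap1B, which falls as exchange proceeds. Conditions include 50 uM competing GDP, 5 and 30 min reads, and a later cAMP challenge for antagonist detection.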
(The purpose of a counterscreen is to sort out artefacts and off-target activity.)

Sequence of Rap guanine nucleotide exchange factor 4 (Homo sapiens) (Q8WZA2 whole entry, looked up): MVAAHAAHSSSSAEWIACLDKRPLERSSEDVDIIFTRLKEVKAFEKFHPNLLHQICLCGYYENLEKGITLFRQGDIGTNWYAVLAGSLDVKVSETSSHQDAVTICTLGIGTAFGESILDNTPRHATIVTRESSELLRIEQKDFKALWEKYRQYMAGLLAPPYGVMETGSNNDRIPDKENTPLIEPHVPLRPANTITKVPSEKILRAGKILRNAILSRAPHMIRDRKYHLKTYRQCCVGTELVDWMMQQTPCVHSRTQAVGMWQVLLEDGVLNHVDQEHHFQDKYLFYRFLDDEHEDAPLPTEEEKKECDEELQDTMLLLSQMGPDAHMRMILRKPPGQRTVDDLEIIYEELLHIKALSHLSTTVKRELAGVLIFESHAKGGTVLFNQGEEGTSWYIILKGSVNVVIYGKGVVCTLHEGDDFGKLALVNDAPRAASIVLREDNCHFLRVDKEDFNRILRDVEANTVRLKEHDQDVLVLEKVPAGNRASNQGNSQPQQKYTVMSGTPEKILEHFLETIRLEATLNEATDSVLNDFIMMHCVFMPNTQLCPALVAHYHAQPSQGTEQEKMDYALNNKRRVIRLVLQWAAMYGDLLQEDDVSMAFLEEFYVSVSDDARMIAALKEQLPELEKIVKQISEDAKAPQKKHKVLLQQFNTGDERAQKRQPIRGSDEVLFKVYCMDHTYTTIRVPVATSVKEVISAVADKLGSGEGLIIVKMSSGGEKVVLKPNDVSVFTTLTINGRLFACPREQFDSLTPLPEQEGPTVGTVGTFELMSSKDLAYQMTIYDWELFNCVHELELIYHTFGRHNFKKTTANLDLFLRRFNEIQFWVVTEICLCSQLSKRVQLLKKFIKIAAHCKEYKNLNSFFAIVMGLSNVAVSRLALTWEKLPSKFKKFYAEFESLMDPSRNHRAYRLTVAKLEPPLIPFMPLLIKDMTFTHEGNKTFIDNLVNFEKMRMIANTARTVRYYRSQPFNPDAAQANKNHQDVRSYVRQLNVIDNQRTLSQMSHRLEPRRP

With `O=C(Nc1ccc(Cl)cc1)Nc1ccccc1NS(=O)(=O)c1cccs1`, the Potency entry in experiment [1] and in experiment [3] was “inactive” throughout. Moreover, the activation in experiment [2] was 7.96% [at 17.1 µM, percent relative to cAMP agonist control]; in experiment [4] it was 27.1% [at 30.8 µM].
Regarding `Cc1cc(-c2ccc(/C=N/n3cnnc3)o2)ccc1Cl`, the Potency entry in experiment [1], in experiment [2], in experiment [3] and in experiment [4] was “inactive” each time.
As to `COc1ccc(CCn2c(=N)c(C(=O)NC3CCCCC3)cc3c(=O)n4ccccc4nc32)cc1`, the Potency result in experiment [1], in experiment [2], in experiment [3] and in experiment [4] was “inactive” throughout.
With `CCCc1nc(SC2CCCC2)c2c(=O)n(C)c(=O)n(C)c2n1`, the Potency entry in experiment [1], in experiment [2], in experiment [3] and in experiment [4] was “inactive” throughout.
Take `O=C(NCc1ccc(OC(F)(F)F)cc1)C1CC(c2ccccc2C(F)(F)F)=NO1` (stereo not drawn): the Potency entry in experiment [1] and in experiment [3] was “inactive” throughout. Moreover, the activation in experiment [2] was 4.05% [at 17.1 µM, percent relative to cAMP agonist control]; in experiment [4], 3.19% [at 30.8 µM].
Consider `COc1cc(/C=C(\C#N)C(=O)Nc2ccccc2C(=O)O)cc(Cl)c1OC`, for which the Potency result in experiment [1], in experiment [2], in experiment [3] and in experiment [4] was “inactive” in each case.
For `CC1(C)CC(CCN(Cc2ccccc2)C(=O)c2ccco2)(c2ccccc2)CCO1` (stereo not drawn), the Potency entry in experiment [1], in experiment [2], in experiment [3] and in experiment [4] was “inactive” each time.
For `CC(C)CCOP(=O)(c1ccc(N(C)C)cc1)C(O)c1c(Cl)cccc1Cl` (stereo not drawn), the Potency result in experiment [1] and in experiment [3] was “inactive” in each case. Further, the activation in experiment [2] is 13.3% [at 17.1 µM, percent relative to cAMP agonist control]; in experiment [4] it was 2.73% [at 30.8 µM].
`CCOc1ccccc1CNC(=O)Cn1nc(C)c2c(C)n(-c3ccc(C)cc3)nc2c1=O`: the Potency entry in experiment [1] and in experiment [3] was “inactive” throughout. Also, the activation was -0.659% [at 17.1 µM, percent relative to cAMP agonist control] in experiment [2] and 18.3% [at 30.8 µM] in experiment [4].
In the case of `FC(F)(F)c1cccc(CN2CCC(c3cc(-c4cccs4)n[nH]3)CC2)c1`, the Potency entry in experiment [1], in experiment [2], in experiment [3] and in experiment [4] was “inactive” throughout.
For the compound `CCCCC[C@H](C)N1C[C@@H](COCc2ccccc2)Oc2cc(N3CC[C@H](O)C3)ccc2S1(=O)=O`, the Potency result in experiment [1], in experiment [2] and in experiment [4] was “inactive” each time. Moreover, the Potency in experiment [3] is 19 µM (active).
As to `CC(C)(C)Cc1c(-c2ccco2)nc2ccc(Cl)cn12`, the Potency result in experiment [1] and in experiment [3] was “inactive” in each case. Besides, the activation in experiment [2] is 1.87% [at 17.1 µM, percent relative to cAMP agonist control]; in experiment [4], 3.65% [at 30.8 µM].
`O=C(O)CCCC(=O)N1CCN(c2nc(-c3ccccc3Cl)c3cc(Br)ccc3n2)CC1`: the Potency entry in experiment [1], in experiment [2] and in experiment [4] was “inactive” in each case. Further, in experiment [3], the Potency is 13.5 µM (active).
With `COc1cccc(S(=O)(=O)Nc2ccc3c(c2)[C@@H]2C[C@@H](CC(=O)NCc4ccc(Cl)cc4)O[C@@H](CO)[C@@H]2O3)c1`, the Potency result in experiment [1], in experiment [2], in experiment [3] and in experiment [4] was “inactive” throughout.
`Cc1ccc(N=Cc2cc3c(cc2[N+](=O)[O-])OCO3)cc1[N+](=O)[O-]`: the Potency result in experiment [1] and in experiment [3] was “inactive” throughout. In addition, the activation was -8.35% [at 17.1 µM, percent relative to cAMP agonist control] in experiment [2] and -2.33% [at 30.8 µM] in experiment [4].
Take `CCc1nc2ccc(C(=O)Nc3ccc(NC(C)=O)cc3)cn2c1N(C)CCC(C)C`: the Potency entry in experiment [1], in experiment [2], in experiment [3] and in experiment [4] was “inactive” each time.
As for `CC(C)CCOP(=O)(c1ccc(N(C)C)cc1)C(O)c1ccc(Cl)cc1Cl` (stereo not drawn), the Potency entry in experiment [1], in experiment [2] and in experiment [4] was “inactive” each time. Also, the Potency in experiment [3] was 19 µM (active).
Turning to `COc1ccc(N2C(=O)Cc3cc(OC)c(OC)cc3C2c2ccc(F)cc2)cc1` (stereo not drawn), the Potency entry in experiment [1], in experiment [2], in experiment [3] and in experiment [4] was “inactive” throughout.
For the compound `O=C(COC(=O)c1cccc(NS(=O)(=O)c2ccc(F)c(F)c2)c1)NC(=O)NC1CCCC1`, the Potency entry in experiment [1], in experiment [2], in experiment [3] and in experiment [4] was “inactive” each time.
For the compound `CCO[C@H]1OC(C(=O)NCc2ccccc2)=C[C@@H](c2ccc(C(F)(F)F)cc2)[C@@H]1CCCO`, the Potency result in experiment [1], in experiment [2], in experiment [3] and in experiment [4] was “inactive” throughout.
Consider `Cc1cc(C)cc(N(CC(=O)Nc2ccc(C(F)(F)F)cc2)S(=O)(=O)c2c(C)[nH]c(=O)[nH]c2=O)c1`, for which the Potency result in experiment [1], in experiment [2], in experiment [3] and in experiment [4] was “inactive” throughout.
For `Nc1ccc(N2CCCCC2)c2nonc12`, the Potency result in experiment [1] and in experiment [3] was “inactive” in each case. Besides, the activation is -6.41% [at 17.1 µM, percent relative to cAMP agonist control] in experiment [2] and 6.94% [at 30.8 µM] in experiment [4].
Take `Cc1oc2ccc(O)c(CN(C)Cc3ccccc3)c2c1C(=O)Nc1cccc(C(F)(F)F)c1`: the Potency entry in experiment [1], in experiment [2], in experiment [3] and in experiment [4] was “inactive” throughout.
Take `O=S(=O)(c1ccc2nc(-c3ccco3)c(-c3ccco3)nc2c1)N1CCOCC1`: the Potency result in experiment [1] and in experiment [3] was “inactive” throughout. In addition, the activation in experiment [2] is 6.85% [at 17.1 µM, percent relative to cAMP agonist control]; in experiment [4] it was 21.3% [at 30.8 µM].
For `COCc1nc2ccccc2n1Cc1ccc(C(C)(C)C)cc1`, the Potency entry in experiment [1], in experiment [2], in experiment [3] and in experiment [4] was “inactive” in each case.
As for `C=CCn1c(SCC(=O)Nc2cc(Cl)ccc2C(=O)O)nc2sc(C)c(C)c2c1=O`, the Potency entry in experiment [1] and in experiment [3] was “inactive” each time. Moreover, the activation in experiment [2] was 10.1% [at 17.1 µM, percent relative to cAMP agonist control]; in experiment [4], 1.53% [at 30.8 µM].
Take `CCCCC[C@@H](C)N1C[C@H](COCc2ccccc2)Oc2cc(N3CC[C@@H](O)C3)ccc2S1(=O)=O`: the Potency entry in experiment [1], in experiment [2], in experiment [3] and in experiment [4] was “inactive” in each case.
